Most compounds without a hit are left out; they make up all but 4.6% or so of the library.
D1 ag: Allosteric Agonists of the Human D1 Dopamine Receptor: qHTS; D(1A) dopamine receptor (Homo sapiens), P21728; HEK293 T-REx D1 cells, calcium flux, agonist mode; activation, % at 2 µM; 360,000 tested, 1% active; AID 504660, 2011
Target sequence (P21728 whole entry, looked up): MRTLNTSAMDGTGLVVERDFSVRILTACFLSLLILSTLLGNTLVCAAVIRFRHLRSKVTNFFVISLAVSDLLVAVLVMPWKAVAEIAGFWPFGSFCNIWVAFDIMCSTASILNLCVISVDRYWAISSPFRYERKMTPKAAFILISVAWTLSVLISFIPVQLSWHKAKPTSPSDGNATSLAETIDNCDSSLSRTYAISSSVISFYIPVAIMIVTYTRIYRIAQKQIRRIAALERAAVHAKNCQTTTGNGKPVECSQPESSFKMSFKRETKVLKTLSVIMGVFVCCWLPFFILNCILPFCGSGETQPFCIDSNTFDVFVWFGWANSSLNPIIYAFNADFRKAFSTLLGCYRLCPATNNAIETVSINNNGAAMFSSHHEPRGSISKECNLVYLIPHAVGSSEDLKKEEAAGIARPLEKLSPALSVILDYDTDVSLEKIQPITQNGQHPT
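Tetracycline-induced HEK293 TREx D1 cells, force-coupled to calcium signalling, were dye-loaded with a no-wash calcium kit. Compound was pin-added after a 10 s baseline. Fluorescence was read kinetically at 1 cycle/s for 180 s, with calcium rises flagged as agonism.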
TRHR agonist: qHTS for Small Molecule Agonists and Allosteric Enhancers of Human TRH Receptor: Primary Screen for Agonists. Thyrotropin-releasing hormone receptor (Homo sapiens), P34981. TRHR cells, calcium flux fluo-8, FDSS agonist mode. activation, % at 2 µM. 360,000 tested, 0.18% active
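Read-out: compound-evoked intracellular calcium rise in TRHR cells, fluo-8 dye, kinetic FDSS fluorescence at 1 s/cycle following a 10-cycle baseline. Cells cultured overnight before dye loading (30 min–1.5 h, RT).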
D1 antagonist: Antagonist of Human D 1 Dopamine Receptor: qHTS | D(1A) dopamine receptor (Homo sapiens), P21728 | HEK293 TREx D1 cells, calcium flux, dopamine EC80; active compounds read low | activity change, negative = inhibition, % at 10 µM | 360,000 tested, 3.2% active | AID 504652, 2011; in the data active means activity change below about -30%
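Tetracycline-induced HEK293 T-REx cells with force-coupled D1 receptor were loaded with a no-wash calcium dye. Compound was added after a 10 s baseline and read kinetically for 180 s; EC80 dopamine was then added and calcium flux followed another 180 s.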
TRHR PAM: qHTS for Small Molecule Agonists and Allosteric Enhancers of Human TRH Receptor: Primary Screen for Enhancers; TRHR cells, fluo-8 calcium fluorescence, EC20 TRH enhancement; 360,000 tested, 0.66% active; Thyrotropin-releasing hormone receptor (Homo sapiens), P34981; enhancement, % at 2 µM; AID 493056, 2011; in the data active means enhancement above about 30%
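Enhancer read-out: after compound pinning and an initial kinetic agonist-mode read, an EC20 of TRH (10 nM final) was injected and fluo-8 calcium signal (Ex 480/Em 530) followed at 1 s/cycle for 100 cycles in TRHR-expressing cells.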
D1 PAM: Potentiators of Human D1 Dopamine Receptor: qHTS | D(1A) dopamine receptor (Homo sapiens), P21728 | HEK293 TREx D1 cells, calcium flux, dopamine EC20 potentiation | potentiation, % at 10 µM | 360,000 tested, 0.036% active | AID 504651, 2011; in the data active means potentiation above about 30%
A number is an active result. Unless noted, no stated cut-off is given here; in the data, active means activation above about 30%; inactive means the rest.

For Cc1c(Cl)cccc1NC(=O)CSc1nc(=O)n(Cc2ccco2)c2c1CCC2 the results were D1 ag inactive, TRHR agonist inactive, TRHR PAM inactive and D1 PAM inactive.
For O=C(COC(=O)CCC1CCCC1)Nc1cccc(S(=O)(=O)N2CCOCC2)c1 the results were D1 ag inactive, TRHR agonist inactive, D1 antagonist inactive, TRHR PAM inactive and D1 PAM inactive.
`CC1CC(C)(C)Nc2ccc(N=O)cc21` (stereo unspecified) gave D1 ag inactive, TRHR agonist inactive, D1 antagonist -45, TRHR PAM inactive and D1 PAM inactive.
Screening O=C(NC(=S)Nc1ccccc1Br)c1ccc2c(c1)OCO2 returned D1 ag inactive, TRHR agonist inactive, D1 antagonist inactive, TRHR PAM inactive and D1 PAM inactive.
For COc1ccc2nc(-c3ccccc3)cc(C(=O)OCC(=O)N3CCCCC3)c2c1 the results were D1 ag inactive, TRHR agonist inactive, D1 antagonist inactive, TRHR PAM inactive and D1 PAM inactive.
For Cc1ccccc1OCCSCc1nc2ccccc2[nH]1 the results were D1 ag inactive, TRHR agonist inactive, D1 antagonist -30, TRHR PAM inactive and D1 PAM inactive.
`CCOc1ccc(NCc2cccn2-c2nnc(N3CCC(C(=O)NCCc4ccc(OC)c(OC)c4)CC3)s2)cc1` gave D1 ag inactive, TRHR agonist inactive, D1 antagonist -31, TRHR PAM inactive and D1 PAM inactive.
For CC(=O)c1c(C)[nH]c(C(=O)Nc2ccc(Cl)cc2)c1C the results were D1 ag 33.0, TRHR agonist inactive, D1 antagonist -63.1, TRHR PAM 36.0 and D1 PAM inactive.
For O=C(NC1CC1)c1cc2cc(Br)ccc2s1 the results were D1 ag inactive, TRHR agonist inactive, D1 antagonist -32, TRHR PAM inactive and D1 PAM inactive.
`CS(=O)(=O)N(CC(=O)N1CCCC1)c1cc(Cl)c(Cl)cc1Cl` gave D1 ag 39, TRHR agonist inactive, D1 antagonist inactive, TRHR PAM inactive and D1 PAM inactive.
Screening OC[C@H]1O[C@@H](O[C@@H]2[C@@H](CO)O[C@@](O)(CO)[C@H]2O)[C@H](O)[C@@H](O)[C@H]1O returned D1 ag inactive, TRHR agonist inactive, D1 antagonist -36, TRHR PAM inactive and D1 PAM inactive.
Screening O=C(Cn1c(=O)nc(-c2ccccc2)c2ccccc21)NCc1ccccc1Cl returned D1 ag inactive, TRHR agonist inactive, D1 antagonist inactive, TRHR PAM inactive and D1 PAM inactive.
For Cc1ccc2[nH]c3c(N4CCN(Cc5ccccc5)CC4)ncnc3c2c1 the results were D1 ag inactive, TRHR agonist inactive, D1 antagonist -37, TRHR PAM inactive and D1 PAM inactive.
Screening N#C/C(=C\c1c(Oc2ccc(F)cc2)nc2ccccn2c1=O)c1nc2ccccc2s1 returned D1 ag inactive, TRHR agonist inactive, D1 antagonist inactive, TRHR PAM inactive and D1 PAM inactive.
Screening CC(=O)c1c(C)[nH]c(C(=O)Nc2ccc(Cl)cc2F)c1C returned D1 ag inactive, TRHR agonist inactive, D1 antagonist inactive, TRHR PAM inactive and D1 PAM inactive.
Screening Cc1ccc(Sc2c(C)nn(C(=O)COc3ccc(F)cc3)c2C)cc1 returned D1 ag inactive, TRHR agonist inactive, D1 antagonist inactive, TRHR PAM inactive and D1 PAM inactive.
COC(=O)c1ccccc1N1C(=O)C2C(C1=O)[C@H]1C=C[C@@H]2C1 (stereo partly specified) was read as D1 ag inactive, TRHR agonist inactive, D1 antagonist inactive, TRHR PAM inactive and D1 PAM inactive.
Cc1ccc(-c2ccc(SCC(=O)NCC3CCCO3)nn2)cc1 (stereo unspecified) was read as D1 ag inactive, TRHR agonist inactive, D1 antagonist -34, TRHR PAM inactive and D1 PAM inactive.
Screening CC(C)c1ccc(CN(Cc2ccco2)c2cnc(S(C)(=O)=O)nc2C(=O)Nc2ccc(F)cc2)cc1 returned D1 ag inactive, TRHR agonist inactive, D1 antagonist inactive, TRHR PAM inactive and D1 PAM inactive.
Cc1ccc(S(=O)(=O)N2CCC(C(=O)OCC(=O)N(C)C3CCS(=O)(=O)C3)CC2)cc1C (stereo unspecified) was read as D1 ag inactive, TRHR agonist inactive, D1 antagonist inactive, TRHR PAM inactive and D1 PAM inactive.
For CCOC(=O)c1c(-c2ccc(OC)cc2)csc1NC(=O)CCN1C(=O)c2ccccc2C1=O the results were D1 ag inactive, TRHR agonist inactive, D1 antagonist inactive, TRHR PAM inactive and D1 PAM inactive.
Screening CCCCN(CC)CCNC(=O)C1CCCN(c2ncnc3onc(C)c23)C1 (stereo unspecified) returned D1 ag inactive, TRHR agonist inactive, D1 antagonist -30, TRHR PAM inactive and D1 PAM inactive.
CC(C)OC(=O)CC(=O)c1sc2nc3c(cc2c1N)CN(C)CC3 was read as D1 ag inactive, TRHR agonist inactive, D1 antagonist inactive, TRHR PAM 37.9 and D1 PAM inactive.
For CCc1ccc(NC(=O)NCC2CCN(Cc3cccc(Cl)c3)CC2)cc1 the results were D1 ag 36.2, TRHR agonist inactive, D1 antagonist -36.5, TRHR PAM inactive and D1 PAM inactive.
O=C(CN1C(=O)c2cccc3cccc1c23)N1CCN(Cc2ccc3c(c2)OCO3)CC1 was read as D1 ag inactive, TRHR agonist inactive, D1 antagonist inactive, TRHR PAM inactive and D1 PAM inactive.
Screening Cc1ccc(C(=O)NC(C)c2ccc(F)cc2)cc1 (stereo unspecified) returned D1 ag inactive, TRHR agonist inactive, D1 antagonist inactive, TRHR PAM inactive and D1 PAM inactive.
For COc1cccc(C(=O)Nc2c3c(nn2-c2ccc([N+](=O)[O-])cc2)CS(=O)(=O)C3)c1 the results were D1 ag inactive, TRHR agonist inactive, D1 antagonist inactive, TRHR PAM inactive and D1 PAM inactive.
Screening COc1cc(OC)c2c(c1)C(=O)OC2OC (stereo unspecified) returned D1 ag inactive, TRHR agonist inactive, D1 antagonist inactive, TRHR PAM 36 and D1 PAM inactive.
For CCCC(=O)NC(c1ccc(OC)cc1)c1c(O)ccc2ccccc12 (stereo unspecified) the results were D1 ag inactive, TRHR agonist inactive, D1 antagonist inactive, TRHR PAM inactive and D1 PAM inactive.
COc1ccc(Nc2nc(N)c3cc(OC)c(OC)cc3n2)cc1 was read as D1 ag inactive, TRHR agonist inactive, D1 antagonist inactive, TRHR PAM inactive and D1 PAM inactive.

Source: PubChem (National Center for Advancing Translational Sciences (NCATS))
